From PubChem BioAssay AID1159580 (chemical genetic matrix, 2015)
The whole screen tested about 5,500 compounds, of which about 2,000 (36%) were called active. About 18% were inconclusive and are not listed. Cut-off read from the data, not from the text of the source: active = normalized growth mostly below about 0.91 (no sharp cut-off); inconclusive = no clear call, values can overlap the other calls; inactive = mostly above about 0.92. Some of the results follow.

Test: chemical genetic growth profiling, strain panel (AID 1159580);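 note: tested at 20 µM; growth read once vehicle control cultures reached saturation at 30 °C; 1 = growth at the plate median or of vehicle wells; lower values mean less growth of the strain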
Details: S. cerevisiae deletion strains, growth OD
[1] = locus YAL013W, strain DEP1, hits give low values
[2] = locus YBR229C, strain ROT2, hits give low values
[3] = locus YCL061C, strain MRC1, hits give low values
[4] = locus YDL101C, strain DUN1, hits give low values
[5] = locus YDR150W, strain NUM1, hits give low values
[6] = locus YEL061C, strain CIN8, hits give low values
[7] = locus YGR078C, strain PAC10, hits give low values
[8] = locus YHR030C, strain SLT2, hits give low values
[9] = locus YHR087W, strain rtc3, hits give low values
[10] = locus YJR043C, strain POL32, hits give low values
[11] = locus YJR075W, strain HOC1, hits give low values
[12] = locus YLR039C, strain RIC1, hits give low values
[13] = locus YLR058C, strain SHM2 (second series), hits give low values
[14] = locus YLR085C, strain ARP6, hits give low values
[15] = locus YLR262C, strain YPT6, hits give low values
[16] = locus YML094W, strain GIM5, hits give low values
[17] = locus YMR219W, strain ESC1, hits give low values
[18] = locus YMR263W, strain SAP30, hits give low values
[19] = locus YMR307W, strain GAS1, hits give low values
[20] = locus YNL153C, strain GIM3, hits give low values
[21] = locus YNL298W, strain CLA4 (second series), hits give low values
[22] = locus YNL322C, strain KRE1, hits give low values
[23] = locus YNR030W, strain Alg12, hits give low values
[24] = locus YPL055C, strain LGE1, hits give low values
[25] = locus YPL241C, strain CIN2, hits give low values
[26] = locus YPR135W, strain CTF4, hits give low values

Measured: normalized growth

Fc1cccc(Cl)c1Cn1nnc(N2CCCCC2)n1
inactive: [1] 0.973 | [2] 0.96 | [3] 0.977 | [4] 0.992 | [5] 1.01 | [6] 0.966 | [7] 0.946 | [9] 0.941 | locus YJL187C, strain SWE1, hits give low values 0.969 | [10] 0.982 | [11] 0.914 | [12] 0.851 | [13] 0.969 | [15] 0.881 | [16] 0.918 | [17] 0.962 | [18] 0.976 | [19] 0.825 | [20] 0.962 | [21] 0.984 | [22] 0.961 | [23] 0.926 | [24] 0.959 | [25] 0.909
active: [8] 0.444 | [14] 0.762 | [26] 0.534

ON(Cc1c(F)cccc1Cl)Cc1c(F)cccc1Cl
inactive: [1] 0.985 | [2] 1.01 | [3] 0.997 | [4] 0.978 | [5] 0.951 | [6] 1.02 | [7] 0.979 | [8] 0.989 | [9] 0.986 | [10] 1.01 | [11] 0.986 | [12] 0.816 | [13] 1 | [14] 0.987 | [15] 0.829 | [16] 1.01 | [17] 0.988 | [18] 0.992 | [20] 0.976 | [21] 1.01 | [22] 0.987 | [23] 0.993 | locus YOL006C, strain TOP1, hits give low values 0.966 | [24] 1.02 | [25] 1 | [26] 0.852

COc1ccccc1NC(=O)Nc1nn(C)c2cccc(OC)c12
active: [8] 0.637 | locus YLR113W, strain HOG1, hits give low values 0.599 | locus YLR403W, strain SFP1, hits give low values 0.649 | locus YPL256C, strain CLN2, hits give low values 0.73
inactive: locus YAR019C, strain CDC15, hits give low values 0.917 | locus YBL105C, strain PKC1, hits give low values 0.918 | locus YBR135W, strain CKS1, hits give low values 0.933 | locus YBR136W, strain MEC1, hits give low values 0.919 | locus YBR160W, strain CDC28, hits give low values 0.932 | locus YDL017W, strain CDC7, hits give low values 0.924 | locus YDL028C, strain MPS1, hits give low values 0.938 | [4] 0.951 | locus YDL108W, strain KIN28, hits give low values 0.924 | locus YDL132W, strain cdc53, hits give low values 0.925 | locus YDL214C, strain PRR2, hits give low values 0.843 | locus YDR052C, strain DBF4, hits give low values 0.94 | locus YDR054C, strain cdc34, hits give low values 0.879 | locus YDR226W, strain ADK1, hits give low values 0.938 | locus YDR477W, strain SNF1, hits give low values 0.781 | locus YER123W, strain YCK3, hits give low values 0.811 | locus YER133W, strain GLC7, hits give low values 0.731 | locus YFL009W, strain cdc4, hits give low values 0.94 | locus YFL029C, strain CAK1, hits give low values 0.914 | locus YFR003C, strain YPI1, hits give low values 0.924 | locus YFR019W, strain FAB1, hits give low values 0.907 | locus YFR028C, strain CDC14, hits give low values 0.93 | locus YGR040W, strain KSS1, hits give low values 0.766 | locus YGR052W, strain FMP48, hits give low values 0.845 | locus YGR092W, strain DBF2, hits give low values 0.81 | locus YHR079C, strain IRE1, hits give low values 0.815 | locus YHR082C, strain KSP1, hits give low values 0.843 | locus YHR205W, strain SCH9, hits give low values 0.835 | locus YIL147C, strain SLN1, hits give low values 0.935 | locus YJL095W, strain BCK1, hits give low values 0.687 | locus YJL128C, strain PBS2, hits give low values 0.953 | locus YJL157C, strain FAR1, hits give low values 0.816 | locus YJR016C, strain ILV3, hits give low values 0.928 | locus YJR066W, strain TOR1 (second series), hits give low values 0.794 | locus YJR066W, strain TOR1, hits give low values 0.775 | locus YKL048C, strain ELM1, hits give low values 0.93 | locus YKL067W, strain YNK1, hits give low values 0.866 | locus YKL101W, strain HSL1, hits give low values 0.855 | locus YKL193C, strain SDS22, hits give low values 0.914 | locus YKL203C, strain TOR2, hits give low values 0.776 | locus YLR133W, strain CKI1, hits give low values 0.818 | locus YML070W, strain DAK1, hits give low values 0.824 | locus YMR001C, strain CDC5, hits give low values 0.902 | locus YMR205C, strain PFK2 (second series), hits give low values 0.863 | locus YMR277W, strain FCP1, hits give low values 0.918 | locus YNL006W, strain LST8, hits give low values 0.933 | locus YNL020C, strain ARK1, hits give low values 0.818 | locus YNL161W, strain CBK1, hits give low values 0.929 | locus YNL183C, strain NPR1, hits give low values 0.745 | locus YNL207W, strain RIO2, hits give low values 0.91 | locus YNL222W, strain SSU72, hits give low values 0.929 | locus YNL307C, strain MCK1 (second series), hits give low values 0.827 | locus YOL078W, strain AVO1, hits give low values 0.914 | locus YOL136C, strain PFK27, hits give low values 0.81 | locus YOR061W, strain CKA2, hits give low values 0.866 | locus YOR119C, strain RIO1, hits give low values 0.8 | locus YOR231W, strain MKK1, hits give low values 0.734 | locus YOR329C, strain SCD5, hits give low values 0.933 | locus YPL031C, strain PHO85, hits give low values 0.724 | locus YPL153C, strain RAD53, hits give low values 0.742 | locus YPL204W, strain HRR25, hits give low values 0.719 | locus YPL209C, strain IPL1, hits give low values 0.943 | locus YPR025C, strain CCL1, hits give low values 0.926 | locus YPR106W, strain ISR1, hits give low values 0.916 | locus YPR111W, strain DBF20, hits give low values 0.919 | strain NNK1, hits give low values 0.908 | strain TSCII, hits give low values 0.915

COc1ccccc1NC(=O)Nc1nc(-c2cccnc2)nc2ccccc12
inactive: [1] 1.01 | locus YAL040C, strain CLN3, hits give low values 1.02 | locus YCL061C, strain MRC1 (second series), hits give low values 1 | locus YDR363W, strain ESC2, hits give low values 1.02 | locus YER002W, strain NOP16, hits give low values 1.04 | [7] 0.993 | locus YGR229C, strain SMI1, hits give low values 1.01 | [18] 1.01 | [19] 1.02 | locus YNL128W, strain TEP1, hits give low values 0.998 | locus YNL175C, strain NOP13, hits give low values 0.977 | locus YNL197C, strain WHI3, hits give low values 1.01 | locus YNL224C, strain SQS1, hits give low values 1.01 | locus YOR083W, strain WHI5 (second series), hits give low values 1.01 | [24] 1.01
